Experimental data as given in ChEMBL document CHEMBL1961873, “Compounds: GSK PKIS; Assays: Nanosyn kinase panel” (2012).

Tests used:
[1] = biological target: Dual specificity protein kinase CLK3 (Homo sapiens) (UniProt P49761); conditions: at 1 µM;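 note: each value is the mean inhibition of CLK3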
[2] = biological target: Dual specificity tyrosine-phosphorylation-regulated kinase 1A (Homo sapiens) (UniProt Q13627); conditions: at 0.1 µM
[3] = biological target: Dual specificity tyrosine-phosphorylation-regulated kinase 1A (Homo sapiens) (UniProt Q13627); conditions: at 1 µM
[4] = biological target: Dual specificity tyrosine-phosphorylation-regulated kinase 1B (Homo sapiens) (UniProt Q9Y463); conditions: at 0.1 µM
[5] = biological target: Dual specificity tyrosine-phosphorylation-regulated kinase 1B (Homo sapiens) (UniProt Q9Y463); conditions: at 1 µM
[6] = biological target: T1, Dual specificity tyrosine-phosphorylation-regulated kinase 2 (Homo sapiens) (UniProt Q92630); conditions: at 0.1 µM
T1 sequence (whole entry): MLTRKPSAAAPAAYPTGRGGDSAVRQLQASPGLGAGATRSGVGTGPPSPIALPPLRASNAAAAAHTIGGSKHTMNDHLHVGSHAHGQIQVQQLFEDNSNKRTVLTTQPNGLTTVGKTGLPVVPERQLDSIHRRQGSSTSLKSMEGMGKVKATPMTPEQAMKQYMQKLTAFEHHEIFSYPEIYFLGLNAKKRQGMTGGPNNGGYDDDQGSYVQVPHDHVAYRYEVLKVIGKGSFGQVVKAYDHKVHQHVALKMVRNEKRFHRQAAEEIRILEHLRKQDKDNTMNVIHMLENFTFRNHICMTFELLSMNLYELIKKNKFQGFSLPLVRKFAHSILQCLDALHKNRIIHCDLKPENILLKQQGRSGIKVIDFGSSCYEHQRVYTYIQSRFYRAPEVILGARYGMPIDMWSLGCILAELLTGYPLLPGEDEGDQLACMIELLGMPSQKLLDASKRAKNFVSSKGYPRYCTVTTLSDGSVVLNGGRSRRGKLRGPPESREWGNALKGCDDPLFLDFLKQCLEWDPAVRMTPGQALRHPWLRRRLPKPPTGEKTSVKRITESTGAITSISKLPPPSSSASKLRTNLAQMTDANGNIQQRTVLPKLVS

[7] = biological target: T1, Dual specificity tyrosine-phosphorylation-regulated kinase 2 (Homo sapiens); conditions: at 1 µM
[8] = biological target: Glycogen synthase kinase-3 alpha (Homo sapiens) (UniProt P49840); conditions: at 0.1 µM
[9] = biological target: Glycogen synthase kinase-3 alpha (Homo sapiens) (UniProt P49840); conditions: at 1 µM
[10] = biological target: Homeodomain-interacting protein kinase 1 (Homo sapiens) (UniProt Q86Z02); conditions: at 0.1 µM
[11] = biological target: Homeodomain-interacting protein kinase 1 (Homo sapiens) (UniProt Q86Z02); conditions: at 1 µM
[12] = biological target: T2, Homeodomain-interacting protein kinase 4 (Homo sapiens) (UniProt Q8NE63); conditions: at 0.1 µM
T2 sequence (whole entry): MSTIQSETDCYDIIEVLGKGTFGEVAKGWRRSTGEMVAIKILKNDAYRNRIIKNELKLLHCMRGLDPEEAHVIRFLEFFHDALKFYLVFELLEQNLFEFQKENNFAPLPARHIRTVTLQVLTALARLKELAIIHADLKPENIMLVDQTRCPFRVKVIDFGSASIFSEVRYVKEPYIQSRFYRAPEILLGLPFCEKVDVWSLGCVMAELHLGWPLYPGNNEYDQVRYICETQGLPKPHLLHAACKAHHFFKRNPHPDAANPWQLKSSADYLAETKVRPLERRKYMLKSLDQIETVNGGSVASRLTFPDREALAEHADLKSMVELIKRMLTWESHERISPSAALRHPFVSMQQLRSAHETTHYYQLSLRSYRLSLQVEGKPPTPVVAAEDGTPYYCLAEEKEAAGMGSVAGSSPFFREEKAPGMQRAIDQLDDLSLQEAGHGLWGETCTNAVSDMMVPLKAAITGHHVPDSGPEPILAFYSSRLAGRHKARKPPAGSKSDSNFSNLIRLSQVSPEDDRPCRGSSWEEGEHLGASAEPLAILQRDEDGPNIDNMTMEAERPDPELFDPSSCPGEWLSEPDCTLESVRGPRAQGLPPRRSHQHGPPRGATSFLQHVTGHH

[13] = biological target: T2, Homeodomain-interacting protein kinase 4 (Homo sapiens); conditions: at 1 µM
[14] = biological target: Mitogen-activated protein kinase 9 (Homo sapiens) (UniProt P45984); conditions: at 0.1 µM
[15] = biological target: Mitogen-activated protein kinase 9 (Homo sapiens) (UniProt P45984); conditions: at 1 µM
[16] = biological target: Mitogen-activated protein kinase 1 (Homo sapiens) (UniProt P28482); conditions: at 0.1 µM
[17] = biological target: Mitogen-activated protein kinase 1 (Homo sapiens) (UniProt P28482); conditions: at 1 µM
[18] = biological target: Mitogen-activated protein kinase 3 (Homo sapiens) (UniProt P27361); conditions: at 0.1 µM;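 note: each value is a mean inhibition figure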
[19] = biological target: Glycogen synthase kinase-3 beta (Homo sapiens) (UniProt P49841); conditions: at 0.1 µM
[20] = biological target: Glycogen synthase kinase-3 beta (Homo sapiens) (UniProt P49841); conditions: at 1 µM

Sequence of Mitogen-activated protein kinase 1 (Homo sapiens) (P28482 whole entry): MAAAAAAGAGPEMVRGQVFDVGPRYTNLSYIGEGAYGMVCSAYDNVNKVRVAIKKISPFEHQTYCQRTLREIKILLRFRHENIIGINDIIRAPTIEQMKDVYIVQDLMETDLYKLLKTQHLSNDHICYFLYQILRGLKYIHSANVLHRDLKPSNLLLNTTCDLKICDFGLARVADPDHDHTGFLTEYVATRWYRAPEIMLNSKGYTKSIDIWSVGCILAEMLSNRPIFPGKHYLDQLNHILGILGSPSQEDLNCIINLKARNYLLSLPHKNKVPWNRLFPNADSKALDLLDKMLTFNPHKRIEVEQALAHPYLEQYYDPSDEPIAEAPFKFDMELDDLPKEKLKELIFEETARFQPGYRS
Sequence of Dual specificity protein kinase CLK3 (Homo sapiens) (P49761 whole entry, looked up): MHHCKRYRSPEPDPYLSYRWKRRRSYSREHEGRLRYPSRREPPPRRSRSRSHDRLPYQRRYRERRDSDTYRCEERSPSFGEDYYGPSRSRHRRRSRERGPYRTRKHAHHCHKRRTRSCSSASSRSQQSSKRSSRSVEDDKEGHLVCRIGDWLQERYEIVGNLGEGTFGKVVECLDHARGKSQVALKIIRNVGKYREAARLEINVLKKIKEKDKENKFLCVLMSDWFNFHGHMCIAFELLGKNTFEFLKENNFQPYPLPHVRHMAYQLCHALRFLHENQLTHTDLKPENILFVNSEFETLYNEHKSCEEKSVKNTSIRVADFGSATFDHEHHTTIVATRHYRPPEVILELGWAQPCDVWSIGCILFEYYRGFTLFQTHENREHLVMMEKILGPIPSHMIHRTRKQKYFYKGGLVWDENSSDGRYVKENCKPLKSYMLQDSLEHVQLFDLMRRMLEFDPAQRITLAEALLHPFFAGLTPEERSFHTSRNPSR
Sequence of Glycogen synthase kinase-3 alpha (Homo sapiens) (P49840 2-483 limits assumed): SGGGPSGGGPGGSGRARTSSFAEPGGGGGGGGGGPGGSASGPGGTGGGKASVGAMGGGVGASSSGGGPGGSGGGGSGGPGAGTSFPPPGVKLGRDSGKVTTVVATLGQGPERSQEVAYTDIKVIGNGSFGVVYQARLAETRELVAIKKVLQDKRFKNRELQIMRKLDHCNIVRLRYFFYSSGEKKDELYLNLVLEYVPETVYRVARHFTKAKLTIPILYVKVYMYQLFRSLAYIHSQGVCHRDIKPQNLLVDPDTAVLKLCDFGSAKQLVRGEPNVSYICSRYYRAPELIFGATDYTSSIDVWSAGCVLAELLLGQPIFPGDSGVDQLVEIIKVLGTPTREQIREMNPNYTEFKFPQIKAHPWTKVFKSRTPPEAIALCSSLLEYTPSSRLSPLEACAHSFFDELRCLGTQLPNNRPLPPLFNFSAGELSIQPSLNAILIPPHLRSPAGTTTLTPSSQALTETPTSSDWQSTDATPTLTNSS
Sequence of Glycogen synthase kinase-3 beta (Homo sapiens) (P49841 whole entry, looked up): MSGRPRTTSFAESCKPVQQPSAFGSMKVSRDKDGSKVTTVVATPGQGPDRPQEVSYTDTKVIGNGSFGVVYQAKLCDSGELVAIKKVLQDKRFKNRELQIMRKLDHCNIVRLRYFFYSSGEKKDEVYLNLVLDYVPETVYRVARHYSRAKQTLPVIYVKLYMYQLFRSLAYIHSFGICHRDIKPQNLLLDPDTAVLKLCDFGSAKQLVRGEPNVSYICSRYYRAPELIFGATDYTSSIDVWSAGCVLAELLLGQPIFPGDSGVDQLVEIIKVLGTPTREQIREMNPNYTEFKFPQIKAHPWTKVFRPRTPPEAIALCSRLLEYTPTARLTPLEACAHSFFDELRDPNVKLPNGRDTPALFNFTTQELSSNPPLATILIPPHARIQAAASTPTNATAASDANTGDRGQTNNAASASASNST
Sequence of Mitogen-activated protein kinase 9 (Homo sapiens) (P45984 whole entry, looked up): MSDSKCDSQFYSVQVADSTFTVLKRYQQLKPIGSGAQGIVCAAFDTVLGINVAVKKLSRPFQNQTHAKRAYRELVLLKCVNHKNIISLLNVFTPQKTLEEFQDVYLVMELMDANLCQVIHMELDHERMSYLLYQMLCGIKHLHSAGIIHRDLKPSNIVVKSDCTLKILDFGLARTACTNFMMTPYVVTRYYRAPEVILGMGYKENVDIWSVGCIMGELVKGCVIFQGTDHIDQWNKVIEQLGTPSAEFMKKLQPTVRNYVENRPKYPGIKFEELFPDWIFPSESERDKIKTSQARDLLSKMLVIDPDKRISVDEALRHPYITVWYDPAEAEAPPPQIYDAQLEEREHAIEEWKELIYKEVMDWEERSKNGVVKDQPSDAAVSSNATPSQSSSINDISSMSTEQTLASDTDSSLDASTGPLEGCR
Sequence of Homeodomain-interacting protein kinase 1 (Homo sapiens) (Q86Z02 whole entry, looked up): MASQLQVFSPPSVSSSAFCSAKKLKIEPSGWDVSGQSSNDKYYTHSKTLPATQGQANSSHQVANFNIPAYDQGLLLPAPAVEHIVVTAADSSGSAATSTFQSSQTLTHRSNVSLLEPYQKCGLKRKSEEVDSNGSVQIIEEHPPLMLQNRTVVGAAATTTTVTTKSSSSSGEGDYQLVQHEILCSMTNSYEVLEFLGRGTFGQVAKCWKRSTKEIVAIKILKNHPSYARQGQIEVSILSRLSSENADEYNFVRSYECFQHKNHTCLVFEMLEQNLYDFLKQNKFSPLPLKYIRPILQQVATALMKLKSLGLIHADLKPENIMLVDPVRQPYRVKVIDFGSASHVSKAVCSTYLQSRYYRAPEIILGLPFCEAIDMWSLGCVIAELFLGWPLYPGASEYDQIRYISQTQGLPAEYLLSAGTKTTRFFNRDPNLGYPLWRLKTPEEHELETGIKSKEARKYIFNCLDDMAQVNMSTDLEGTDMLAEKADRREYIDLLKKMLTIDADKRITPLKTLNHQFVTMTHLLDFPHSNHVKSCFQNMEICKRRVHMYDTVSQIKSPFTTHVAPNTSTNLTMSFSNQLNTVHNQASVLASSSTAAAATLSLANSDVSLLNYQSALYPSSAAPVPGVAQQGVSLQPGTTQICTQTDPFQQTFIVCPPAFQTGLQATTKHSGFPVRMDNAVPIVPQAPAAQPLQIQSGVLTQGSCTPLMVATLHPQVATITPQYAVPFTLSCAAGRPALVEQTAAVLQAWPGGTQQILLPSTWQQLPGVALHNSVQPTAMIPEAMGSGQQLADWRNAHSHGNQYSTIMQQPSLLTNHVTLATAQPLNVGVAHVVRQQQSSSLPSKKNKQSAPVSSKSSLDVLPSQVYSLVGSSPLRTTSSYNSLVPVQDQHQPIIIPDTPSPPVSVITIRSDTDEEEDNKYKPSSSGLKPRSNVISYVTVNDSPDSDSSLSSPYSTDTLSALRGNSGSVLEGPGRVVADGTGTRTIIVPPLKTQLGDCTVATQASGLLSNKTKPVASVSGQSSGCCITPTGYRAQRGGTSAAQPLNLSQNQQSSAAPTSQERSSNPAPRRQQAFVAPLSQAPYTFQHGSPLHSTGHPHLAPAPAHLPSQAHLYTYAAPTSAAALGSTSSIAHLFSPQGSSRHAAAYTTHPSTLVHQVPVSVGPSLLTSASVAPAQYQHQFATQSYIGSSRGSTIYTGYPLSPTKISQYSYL
Sequence of Mitogen-activated protein kinase 3 (Homo sapiens) (P27361 whole entry): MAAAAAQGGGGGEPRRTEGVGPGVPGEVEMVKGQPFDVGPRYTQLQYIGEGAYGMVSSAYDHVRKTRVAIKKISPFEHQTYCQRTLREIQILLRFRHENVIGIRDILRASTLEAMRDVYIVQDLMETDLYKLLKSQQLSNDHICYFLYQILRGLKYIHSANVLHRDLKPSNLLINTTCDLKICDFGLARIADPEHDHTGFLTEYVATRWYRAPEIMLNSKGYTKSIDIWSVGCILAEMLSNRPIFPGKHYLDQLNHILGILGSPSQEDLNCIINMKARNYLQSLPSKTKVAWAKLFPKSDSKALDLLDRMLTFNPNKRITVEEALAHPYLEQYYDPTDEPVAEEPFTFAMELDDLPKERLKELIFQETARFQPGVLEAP
Sequence of Dual specificity tyrosine-phosphorylation-regulated kinase 1B (Homo sapiens) (Q9Y463 whole entry, looked up): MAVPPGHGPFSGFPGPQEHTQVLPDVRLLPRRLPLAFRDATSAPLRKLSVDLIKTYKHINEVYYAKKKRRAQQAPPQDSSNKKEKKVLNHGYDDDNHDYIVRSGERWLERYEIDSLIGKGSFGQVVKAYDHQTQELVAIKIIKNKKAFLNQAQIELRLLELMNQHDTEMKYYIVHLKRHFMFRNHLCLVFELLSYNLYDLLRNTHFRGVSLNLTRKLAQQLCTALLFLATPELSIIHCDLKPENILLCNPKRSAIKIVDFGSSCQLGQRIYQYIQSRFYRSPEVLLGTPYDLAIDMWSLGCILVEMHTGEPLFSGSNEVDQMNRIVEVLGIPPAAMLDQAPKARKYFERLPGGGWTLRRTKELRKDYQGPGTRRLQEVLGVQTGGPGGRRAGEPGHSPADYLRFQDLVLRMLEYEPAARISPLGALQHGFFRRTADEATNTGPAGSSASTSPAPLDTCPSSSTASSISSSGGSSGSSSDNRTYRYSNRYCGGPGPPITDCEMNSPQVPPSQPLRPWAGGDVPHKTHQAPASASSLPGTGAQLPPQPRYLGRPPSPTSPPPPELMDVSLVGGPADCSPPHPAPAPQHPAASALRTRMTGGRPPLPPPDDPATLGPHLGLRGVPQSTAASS

SMILES	inhibition [1] [%]	inhibition [2] [%]	inhibition [3] [%]	inhibition [4] [%]	inhibition [5] [%]	inhibition [6] [%]	inhibition [7] [%]	inhibition [8] [%]	inhibition [9] [%]	inhibition [10] [%]	inhibition [11] [%]	inhibition [12] [%]	inhibition [13] [%]	inhibition [14] [%]	inhibition [15] [%]	inhibition [16] [%]	inhibition [17] [%]	inhibition [18] [%]	inhibition [19] [%]	inhibition [20] [%]
COc1ccc(-c2ccc3c(NC(=O)C4CC4)n[nH]c3n2)cc1	2.15	0.91	1.49	-0.93	0.04	1.19	2.63	3.01	8.2	1.57	2.49	0.72	0.93	3.56	1.85	2.19	3.67	4.98		
O=C(Nc1ccc(Oc2ccc3[nH]c(NC(=O)c4ccccc4)nc3c2)cc1)Nc1cc(C(F)(F)F)ccc1F	3.71	1.94	4.75	0.86	3.47	2.36	3.65	3.49	8.16	-0.21	0.17	9.12	47.7	3.43	6.62	2.12	2.7	4.31	3.19	7.73
COc1ccc2cc(-c3c(-c4ccncc4)nc(-c4ccc(S(C)(=O)=O)cc4C)n3C)ccc2c1	2.06	2.19	7.68	0.76	2.36	3.55	4.35	2.9	6.04	0.5	-0.46	-0.03	1.88	4.44	10.1	5.2	5.44	3.83	2.27	6.76
Cc1ccc(C(=O)NC(C)C)cc1-c1ccc(C(=O)NCC2CC2)cc1	0.67	1.18	2.28	3.39	3.96	-2.49	-3.21	1.52	3.31	-2.55	1.88	0.31	3.79	-1.51	-0.22	-3.93	-4.45	-2.87	1.46	3.01
COc1cc(Nc2ncc(-c3ccccc3)o2)cc(OC)c1OC	0.88	1.8	6.39	1.65	3.72	-2.15	-1.69	5.71	34.4		11.2	0.61	3.87	-3.91	-3.35	-2.3	-1.83	0.83	5.44	35.8
O=C1NC(=O)C(c2cccc(Cl)c2)=C1Nc1ccc(Cl)c(C(=O)O)c1	2.4	1.22	5.02	-0.3	1.57	1.93	2.84	32.8	77.5	2.03	1.77	1.36	0.39	1.14	3.47	11	5.36	5.36		
COc1cccc(/C=N/Nc2ncnc3c2cnn3-c2cccc(OC)c2)c1	1.67	3.1	7.79	-0.79	2.23	2.19	6.04	14.8	58.1	-1.82	2.63	0.49	4.13	3.29	5.5	5.68		3.77	10.3	51.1
O=C(Nc1n[nH]c2cc(-c3ccccc3)ccc12)C1CC1	2.33	5.04	6.14	1.94	3.5	2.82	4.68	6.53	32.7	0.47	0.72	1.87	3.44	6.25	7.19	2.48	6.01	4.31		
COc1cc2ncn(-c3cc(OCc4ccccc4C(F)(F)F)c(C(C)=O)s3)c2cc1OC	1.08	1.88	2.83	-0.72	0.32	1.35	1.43	1.6	3.73	-0.68	4.77	3.23	7.24	0.67	0.69	5.64	5.81	3.61	1.43	2.85
O=C(Nc1n[nH]c2nc(-c3ccc(O)cc3)c(Br)cc12)C1CC1	8.39	17.6	55.5	33.2	71.7	12.4	53.3	82.8	85.7	14.7	58	2.65	10.4	12.2	19.4	5.75	10.1	5.33		
COc1cc(C)c(N(C)C(=O)CN(C)C)cc1Nc1nc(Nc2cccc(F)c2C(N)=O)c2cc[nH]c2n1	-1.03	2.09	15.2	-1.79	13.1	2.31	1.64	-2.99	-1.13	-4.07	2.02	0.06	4.88	1.42	2.97	0.6	3.4	2.26	-3.79	-3.33
Fc1ccc(-c2ncn(C3CCNCC3)c2-c2ccnc(Oc3ccc(F)c(F)c3)n2)cc1	-3.79	-2.02	-0.16	-4.48	-2.53	1.98	2.31	0.07	2.94	-6.31	-2.14	0.46	1.77			4.93	6.35	3.84	-0.48	2.53
N#Cc1ccc(Oc2nccc(-c3c(-c4ccc(F)cc4)ncn3C3CCNCC3)n2)cc1	-0.16	2.5	3.49	-2.39	-1.58	2.92	2.24	1.66	2.69	-4.47	-6.22	-0.7	-0.61			4.87	6.51	6.9	0.3	1.96
CCc1ccc(Oc2nccc(-c3c(-c4ccc(F)cc4)ncn3C3CCNCC3)n2)cc1	0.51	0.92	1.59	-0.38	1.04	4.87	4.71	3.69	7.13	-2.3	1.77	0.48	2.99			6.77	11.6	5.92	2.44	7.29
FC(F)(F)c1cccc(Nc2nccc(-c3cnn4nc(-c5ccccc5)ccc34)n2)c1	6.92	1.59	8.11	0.33	8.12	1.14	0.09	23.5	67.8	7.68	51.8	6.64	35.8	-0.53	-1.92	4.13	3.46	0.87		
c1ccc(Oc2ccc(Nc3ncc(-c4ccccc4)o3)cc2)cc1	1.59	2.14	5.29	1.51	2.84	0.4	0.21	2	5.53	1.51	3.29	-0.61	1.2	0.54	2.94	-1.99	6.11	1.01	1.83	7.42
NC(=O)c1ccc(Oc2nccc(-c3c(-c4ccc(F)cc4)ncn3C3CCNCC3)n2)cc1	1.67	3.41	5.23	0.33	-0.41	4.43	9.4	2.18	3.39	0.03	2.53	0.33	0.25			5.21	6.64	3.78	2.57	3.17
